Efflux pump inh – blocks antifungal efflux pumps in multiplex yeast assay. S. cerevisiae Candida pump triplex, Nile Red efflux. inhibition, % at 10 µM. 330,000 compounds, 0.44% hits;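 active = plate passing quality check with inhibition over a set limit, or well fluorescence over plate mean plus 4 SD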;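 also: Nile Red retained in pooled yeast measured as flow cytometry median fluorescence; higher means more Nile Red kept so more efflux inhibition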
GRK2 aptamer HTS – blocks RNA aptamer binding to human GRK2; P25098; bead flow cytometry, FAM-aptamer displacement from GRK2; inhibition of aptamer binding, % at 10 µM; 330,000 compounds, 0.59% hits; AID 488847;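 active = inhibition of aptamer binding above 40%, roughly 3 SD of noise, on plates passing a quality check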;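 also: median bead fluorescence of bound FAM aptamer so fluorescent compounds give negative values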
Rtt109 Vps75 – C. albicans Rtt109 histone acetyltransferase inhibition; Q5AAJ8; purified Rtt109/Vps75, ThioGlo CoA-SH fluorescence, 4 h; inhibition, % at 34.9 µM; 330,000 compounds, 0.16% hits;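 active = inhibition of at least 50% in every replicate; inconclusive = best replicate reaches 50% inhibition but some replicates fall short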
ALR H2O2 inh – blocks human ALR sulfhydryl oxidase activity; P55789; purified ALR, DTT oxidation, H2O2 HRP-luminol luminescence; inhibition, % (no concentration beside the values); 290,000 compounds, 3.8% hits;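 active = mean replicate inhibition above about 79%, with every replicate also reaching it, limit read from the data; inconclusive = only one of the two criteria met; inactive = mean below limit and not every replicate reaching it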
Target sequence (P55789 whole entry, looked up): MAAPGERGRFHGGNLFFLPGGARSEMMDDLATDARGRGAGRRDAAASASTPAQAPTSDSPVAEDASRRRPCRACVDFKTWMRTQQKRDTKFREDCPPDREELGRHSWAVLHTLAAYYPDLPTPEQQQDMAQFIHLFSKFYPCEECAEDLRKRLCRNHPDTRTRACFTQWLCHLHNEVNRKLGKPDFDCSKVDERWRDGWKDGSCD
Rce1 inh – inhibitors of yeast Ras-converting enzyme; yeast membranes, quenched prenylated peptide cleavage fluorescence; AID 2563; 290,000 compounds, 0.27% hits; calls only; Q03530;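 active = fall in fluorescence gain of 50% or more versus controls, with final raw signal at or below 3038400; inconclusive = same 50% fall but final raw signal above 3038400; inactive = fall in fluorescence gain under 50%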
Target sequence (Q03530 whole entry, looked up): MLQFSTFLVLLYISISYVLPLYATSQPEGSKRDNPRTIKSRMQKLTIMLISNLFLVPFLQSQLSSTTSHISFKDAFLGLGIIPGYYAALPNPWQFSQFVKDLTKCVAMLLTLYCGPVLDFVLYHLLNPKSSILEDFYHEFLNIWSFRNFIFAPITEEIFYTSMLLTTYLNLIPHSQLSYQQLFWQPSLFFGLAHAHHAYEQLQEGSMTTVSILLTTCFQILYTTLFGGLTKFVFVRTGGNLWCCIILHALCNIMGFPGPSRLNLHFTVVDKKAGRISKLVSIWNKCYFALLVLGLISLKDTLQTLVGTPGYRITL
HDAC3 inh – inhibitors of human histone deacetylase 3. O15379. recombinant HDAC3, fluorogenic peptide/trypsin coupled, fluorescence. inhibition, % at 8.3 µM. 320,000 compounds, 0.15% hits. AID 2718; in the data active = inhibition above about 26%, passing the limit was not always enough; inconclusive = no clear call, values can overlap the other calls
Of the large screens only hits and unclear results are named; the others gave an inactive call. Shown are actives, neighbours in structure and some others; about 4.5% of the full set was active somewhere.

O=C1NC(=O)N(Cc2ccccc2Cl)C(=O)/C1=C/c1cccs1	ALR H2O2 inh 97
O=C1NC(=O)C(Sc2ccccc2[N+](=O)[O-])C(=O)N1	Rtt109 Vps75 86
CN1CCN(c2c(N)c(=O)oc3ccccc23)CC1	ALR H2O2 inh 99
COc1ccc(N/N=C/c2c(O)n(-c3cccc(C)c3)c(=O)[nH]c2=O)cc1	ALR H2O2 inh 99
Cc1cccc(-n2c(O)c(/C=N/NC(=O)c3ccncc3)c(=O)[nH]c2=O)c1	none (no result: Rtt109 Vps75)
C=C1C[C@]2(O)[C@@]3(C)CCC(=O)C(C)(C)C3=C(O)C(=O)[C@@]2(C)[C@@H]2C(=O)O[C@@](C)(C(=O)OC)C(=O)[C@@]12C	none
CN1CCN2c3ccc(N)cc3CC3(C(=O)NC(=O)NC3=O)C2C1 (stereo not drawn)	none (no result: Efflux pump inh, GRK2 aptamer HTS, Rtt109 Vps75, ALR H2O2 inh, HDAC3 inh)
Cc1nnc(SCc2nc3ccccc3c(=O)n2-c2ccccc2Cl)n1N	none
Cc1ccc(-n2c(O)c(/C=N/N3CCCCCC3)c(=O)[nH]c2=O)cc1C	none (no result: Rtt109 Vps75, ALR H2O2 inh)
CN1C(=O)c2ccccc2NC(=O)C1Cc1ccccc1 (stereo not drawn)	ALR H2O2 inh 98
C[C@H]1C(=O)O[C@@H]2CCN3CC=C(COC(=O)[C@](C)(O)[C@]1(C)O)[C@H]23	none (no result: Rce1 inh)
COC(=O)c1ccccc1OP1(=O)COc2ccccc2OC1	ALR H2O2 inh 99
Cc1cc(N2CCCCC2)ccc1C=C1C(=O)N(C)C(=S)N(C)C1=O	ALR H2O2 inh 90
C=CCCC1(C2=CCCCC2)C(=O)NC(=O)NC1=O	none (no result: Efflux pump inh, GRK2 aptamer HTS, ALR H2O2 inh, Rce1 inh, HDAC3 inh)
Cc1ccc(N2C(=O)NC(=O)/C(=C/c3ccc(-c4ccc(C(=O)O)c(Cl)c4)o3)C2=O)cc1	ALR H2O2 inh 97
COCCO[C@H]1CC[C@@]2(C)C(=CCC3C2CC[C@@]2(C)C3CC[C@]2(C)O)C1 (stereo partly drawn)	none (no result: Rce1 inh)
Cn1c(O)c(C=Nc2ccccc2-c2ccccc2)c(=O)n(C)c1=O	none (no result: ALR H2O2 inh)
C/C(CC(c1ccccc1)c1c(O)c2ccccc2oc1=O)=N\Nc1ccc([N+](=O)[O-])cc1[N+](=O)[O-] (stereo not drawn)	none
CCCCN1C(=O)/C(=C/c2ccc(N3CCCCCC3)cc2)C(=O)NC1=S	none (no result: Rtt109 Vps75)
Cc1cc(/C=C2/C(=O)NC(=O)N(c3ccccc3)C2=O)c(C)n1-c1ccc(F)cc1	none
Cc1nonc1OCCNCCNc1ccc([N+](=O)[O-])c2cccnc12	none (no result: Rtt109 Vps75)
COc1ccc(N/N=C/c2c(O)n(-c3ccc(C)c(C)c3)c(=O)[nH]c2=O)cc1	ALR H2O2 inh 99
CC(=O)[C@H]1CC[C@H]2[C@@H]3CC[C@H]4C[C@H](O)CC[C@]4(C)[C@H]3C(=O)C[C@]12C	Rce1 inh active
Cc1[nH]c2ccc(OCc3ccccc3)cc2c1CCN	none
c1ccc(CCN2CCCCC2)nc1	none (no result: Efflux pump inh, GRK2 aptamer HTS, ALR H2O2 inh, Rce1 inh, HDAC3 inh)
Oc1ccc(Cl)cc1	none (no result: ALR H2O2 inh, Rce1 inh, HDAC3 inh)
O=C1NC(=O)N(Cc2ccc(F)cc2)C(=O)/C1=C/c1cccs1	Rtt109 Vps75 inconclusive, ALR H2O2 inh inconclusive
CCCn1c(C)cc(C=O)c1C	none
CC(C)CC12CN3CCN(CC(C3)C1O)C2 (stereo not drawn)	none
C=Cc1cc(OC)c2c(c1)c(=O)oc1c2cc(OC)c2c(O)ccc(C3OC(C)C(O)C(C)(O)C3O)c21 (stereo not drawn)	none (no result: Efflux pump inh, GRK2 aptamer HTS, ALR H2O2 inh, Rce1 inh, HDAC3 inh)
CN1C(=O)/C(=C\c2ccc(N3CCCCCC3)cc2)C(=O)NC1=S	none
O=C1NC(=S)N(C2CC2)C(=O)/C1=C/c1ccc2c(c1)CCN2CCCCl	ALR H2O2 inh 98
Cc1ccc(N2C(=O)NC(=O)/C(=C\c3cc(C)n(-c4ccc(C(=O)O)cc4)c3C)C2=O)cc1	ALR H2O2 inh 97
Cc1cccc(N/N=C/c2c(O)[nH]c(=S)[nH]c2=O)c1	ALR H2O2 inh 100 (no result: Efflux pump inh, GRK2 aptamer HTS)
Oc1ccc(CC2CC3CCN2CC3)cc1O (stereo not drawn)	ALR H2O2 inh 99
Cc1ccc(/C=C2/C(=O)NC(=O)N(Cc3ccc(F)cc3)C2=O)o1	none (no result: Rtt109 Vps75, ALR H2O2 inh)
Cc1cc(/C=C2\C(=O)NC(=O)N(c3ccc(F)cc3)C2=O)c(C)n1-c1ccc(C(=O)O)cc1	ALR H2O2 inh 98
CC(C)(C)N1C(=O)NC(=O)/C(=C\c2ccc3c(c2)CCN3CCCCl)C1=O	ALR H2O2 inh 90
Cc1ccc(N2C(=O)NC(=O)/C(=C\c3cc(C)n(-c4cc(C(=O)O)cc(C(=O)O)c4)c3C)C2=O)cc1	none
O=C(c1ccc2c(c1)N(Cc1ccccc1)CCS2)N1CCC2(CC1)OCCO2	ALR H2O2 inh 85
CCN(C(=O)COC(=O)c1cn(C)c2ccccc12)c1ccc(F)cc1	none (no result: Rce1 inh)
CCOC(=O)C1=Nc2ccccc2/C1=C\c1c(O)n(C)c(=O)n(C)c1=O	ALR H2O2 inh 98
CCOP(=O)(OCC)C(O)c1ccc(N(C)C)cc1 (stereo not drawn)	ALR H2O2 inh 86
Cc1[nH]c2ccc(O)cc2c1CCN	ALR H2O2 inh 96 (no result: Rce1 inh)
CCCN1CCc2cccc3c2[C@H]1Cc1ccc(O)c(O)c1-3	ALR H2O2 inh 99
CCN1C(=O)/C(=C/c2ccc3c(c2)CCN3CCCCl)C(=O)NC1=S	ALR H2O2 inh 98
Cc1ccc(/C=C2\C(=O)NC(=O)N(Cc3ccccc3Cl)C2=O)o1	ALR H2O2 inh 99
O=C(N/N=C\C1C(=O)NC(=S)N(c2ccccc2)C1=O)c1ccc(O)cc1 (stereo not drawn)	none (no result: Rce1 inh)
Oc1ccc(C(=C(Cl)Cl)c2ccc(O)cc2)cc1	ALR H2O2 inh 86 (no result: Rtt109 Vps75)
CC12CN3CC(C)(CN(C1)C31CCOCC1)C2=O	none
Cc1ccc(-c2ccc(=O)n(CC(=O)N3CCC4(CC3)OCCO4)n2)cc1	none
Cc1cc(/C=C2\C(=O)NC(=O)N(Cc3ccccc3)C2=O)c(C)n1-c1ccc(Cl)c(C(=O)O)c1	GRK2 aptamer HTS 100
CCCC(C)C(=O)NC1CCSC1=O (stereo not drawn)	none
CN1/C(=C\C=C\C2=[N+](C)c3ccc4ccccc4c3C2(C)C)C(C)(C)c2ccccc21	Efflux pump inh 106, GRK2 aptamer HTS 84 (no result: Rtt109 Vps75, ALR H2O2 inh, Rce1 inh)
CCCCCCC(=O)c1c(O)n(-c2ccccc2OC)c(=O)[nH]c1=O	none (no result: Rtt109 Vps75)
CCn1nc(-c2ccccc2)nc2c(=O)n(C)c(=O)nc1-2	GRK2 aptamer HTS 54
C=CCN1C(=O)/C(=C/c2ccc3c(c2)CCCN3CCC)C(=O)NC1=S	ALR H2O2 inh 99
Cc1cccc(N2C(=O)NC(=O)/C(=C/c3ccc([N+](=O)[O-])o3)C2=O)c1	GRK2 aptamer HTS 44 (no result: Rtt109 Vps75, Rce1 inh)
C[C@H]1CC[C@H]2NCCN[C@H]2C1	Rtt109 Vps75 56
O=P1(Nc2ccc(F)cc2)COc2ccccc2OC1	none
O=c1[nH]c(=O)n(-c2ccccc2F)c(O)c1C=NCCC1=CCCCC1	none
Cc1ccc(-n2c(O)c(/C=N/Nc3ccccc3)c(=O)[nH]c2=O)cc1C	ALR H2O2 inh 99 (no result: Rtt109 Vps75)
Cc1ccc(-c2nc(CS(=O)CC(=O)N3CCC4(CC3)OCCO4)c(C)o2)cc1 (stereo not drawn)	ALR H2O2 inh 99 (no result: Rce1 inh)
O=c1oc2ccccc2c(O)c1C(c1ccc([N+](=O)[O-])cc1)c1c(O)c2ccccc2oc1=O	Rtt109 Vps75 68 (no result: Efflux pump inh, GRK2 aptamer HTS, ALR H2O2 inh, HDAC3 inh)

Screening results (PubChem BioAssay)
